Measurements as given in PubChem BioAssay AID493203 (National Center for Advancing Translational Sciences (NCATS), 2011).
Records with an inconclusive call do not appear. Active and inactive are the calls of the source. Calls follow the shape of the dose curve; as a rule, active = well fitted activation curve with a large enough effect; inconclusive = small, poorly fitted or top-dose-only effect; inactive = flat fitted curve, though single readings scatter.
Potency is read from the fitted curve at half-maximal effect.

Assay: qHTS Assay for NPC1 Promoter Activators: Initial hit validation from the primary screen;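 as to activity, positive = activation: reporter driven by the mutant form of the NPC1 promoter; % of control where 0% means no effect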
Conditions: Huh7 NPC1 promoter-luciferase reporter, luminescence, 24 h; series mostly up to 46.1 µM; activity, positive = activation: at the top concentration
Method in brief: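 Huh7 cells stably carrying NPC1 promoter-luciferase, 1500 cells per well in OP-MEM I with 10% FBS; compounds added after 2 hours and incubated 24 hours at 37C. Luminescence read 10 minutes after Amplite luciferase reagent.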
In the case of Nc1ccccc1C(=O)N/N=C1/C2CN3CCN(C2)CC1(Cc1ccccc1)C3, the “activity, positive = activation” value is reported as 0.692% (inactive).
In the case of COc1ccc(NC(=O)CSc2ccc([N+](=O)[O-])cc2)cc1S(=O)(=O)N1CCOCC1, the “activity, positive = activation” value is reported as -1.44% (inactive).
For CC1CN(C(=O)c2ccncc2)CC(C)O1 (stereo unspecified), the “activity, positive = activation” value was -2.47% (inactive).
In the case of Cc1cccc(NC(=O)CSc2nc3ccccc3o2)c1, the “activity, positive = activation” value is reported as 13.4% (inactive).
With O=C(CCCN1C(=O)C(c2ccccc2)Oc2cccnc21)Nc1ccccc1Cl (stereo unspecified) the “activity, positive = activation” value was -11.5% (inactive).
For COc1ccc(-c2csc(N(CCCN(C)C)C(=O)c3ccccc3C)n2)cc1, the “activity, positive = activation” value was -14.9% (inactive).
For CN(C)C(=O)[C@H]1C[C@H]1[C@@H](O)[C@H](CO)NC(=O)[C@H](COCc1ccccc1)NC(=O)OC(C)(C)C, the “activity, positive = activation” value was -3.05% (inactive).
For O=C(Nc1ccc(-c2nc3cccnc3s2)cc1)c1ccc(Cl)nc1, the Potency was 1.25 µM (active).
For O=C(NC1CCCC1)C(c1ccc(F)cc1)N(C(=O)c1csnn1)c1ccccc1 (stereo unspecified), the “activity, positive = activation” value was 1.96% (inactive).
With O=C(C1COc2ccccc2O1)N1CCN(S(=O)(=O)c2ccccc2)CC1 (stereo unspecified) the “activity, positive = activation” value was -2.48% (inactive).
For COc1ccccc1C(=O)Nc1nnc(SCC(=O)NC2CCCC2)s1, the Potency was 0.705 µM (active).
With Cc1ccc(CNC(=O)Nc2ccc(C)cc2)cc1 the Potency was 25 µM (active).
In the case of COCc1cc(C)nc(N/N=C/c2ccc(-c3ccc(Cl)cc3[N+](=O)[O-])o2)c1C#N, the “activity, positive = activation” value is reported as 3.22% (inactive).
For NC(=O)C1(NC(=O)[C@@H]2CC3(CC(c4cccc(NC(=O)[C@@H]5CCC(=O)N5)c4)=NO3)CN2C(=O)c2ccccc2)CC1 (stereo partly specified), the “activity, positive = activation” value was 3.18% (inactive).
For CC(=O)c1cccc(NC(=O)N2CCOCC2)c1, the “activity, positive = activation” value was 4.65% (inactive).
For Cc1ccc(N=Cc2sc(O)c3ccccc23)c(C)c1, the Potency was 1.77 µM (active).
In the case of CC(=O)Nc1nnc(SCC(=O)NCCOc2ccccc2)s1, the “activity, positive = activation” value is reported as 2.05% (inactive).
With COC(=O)c1cn(NC(=O)C2CCCCC2)c(=O)c2ccccc12 the “activity, positive = activation” value was -0.672% (inactive).
With Fc1ccc(-c2nc3nc4ccccc4nc3n2Cc2ccco2)cc1 the “activity, positive = activation” value was 8.2% (inactive).
With CCCCc1cc(=O)oc2cc(OCC(=O)N3CCOCC3)ccc12 the “activity, positive = activation” value was 5.92% (inactive).
In the case of COc1ccc(S(=O)(=O)NC(C(=O)NCCc2ccccn2)C(C)C)cc1 (stereo unspecified), the “activity, positive = activation” value is reported as -3.43% (inactive).
For COC(=O)c1ccc(NC(=O)c2ccc3nc(C)sc3c2)cc1, the Potency was 0.888 µM (active).
In the case of COc1ccccc1CNC(=O)COc1ccc(C)cc1, the “activity, positive = activation” value is reported as -3.78% (inactive).
For O=C(c1cc2cc([N+](=O)[O-])ccc2oc1=O)n1cccn1, the “activity, positive = activation” value was 9.78% (inactive).
In the case of COCCNC(=O)Cn1nc(-c2ccccc2)c2ccccc2c1=O, the “activity, positive = activation” value is reported as -1.52% (inactive).
With Cn1c(SCc2ccccc2)nnc1-c1cnccn1 the Potency was 15.8 µM (active).
For Cc1ccc(C(=O)Nc2ccc(N3CCN(C)CC3)nc2)cc1, the Potency was 31.5 µM (active).
In the case of OCCC1CN(Cc2nc3ccccc3s2)CCN1C1CCCC1 (stereo unspecified), the “activity, positive = activation” value is reported as 6.25% (inactive).
In the case of CCCCCCOc1ccc(OC(=O)c2cccnc2)cc1, the Potency is reported as 19.9 µM (active).
With Cc1cc(C)cc(N(CC(=O)NC2CCCC2)C(=O)CNC(=O)c2ccco2)c1 the “activity, positive = activation” value was 5.42% (inactive).
For COCCNC(=O)CN1C(=O)NC(c2ccccc2)(c2ccccc2)C1=O, the “activity, positive = activation” value was 1.47% (inactive).
